Bioassay records as filed in PubChem.
The list is not random: actives were taken first. Their share in the collection is about 2.8%.
Pol eta inh-1: blocks human DNA polymerase eta activity | recombinant Pol eta, fluorescent DNA replication assay | Potency, µM (titrated, usually from 114 µM), for the others: top-dose activity change, negative = inhibition, hits mostly inhibitors | actives 1.2% (n = 390,000); further: potency means the concentration at half of the fitted maximal effect; on the % scale 0 is the no-effect control and ±100 the full control effect
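Pol eta (10 nM) was preincubated with compounds for 15 min at room temperature, after which fluorescent replication substrate (50 nM final) was added to start the reaction. Fluorescence was read kinetically at 0 and 10 min.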
Pol beta inh: blocks human DNA polymerase beta activity; P06746; Pol beta primer extension/strand displacement, fluorescence kinetic; Potency, µM (titrated, usually from 114 µM), without a hit: top-dose activity change, negative = inhibition, usual class: inhibitors; actives 1.3% (n = 340,000); further: potency means the concentration at half of the fitted maximal effect; on the % scale 0 is the no-effect control and ±100 the full control effect
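Pol beta (10 nM) was preincubated with compound for 15 min at room temperature. The reaction was then started with 50 nM substrate and read immediately and after a further 10 min at room temperature.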
WRN helicase inh: blocks human WRN helicase; Potency, µM (series often up to 114 µM), inactives show at the top dose activity change, negative = inhibition, most hits filed as inhibitors; AID 651768; WRN helicase unwinding, fluorescent forked duplex, kinetic; actives 0.46% (n = 360,000); further: potency means the concentration at half of the fitted maximal effect; on the % scale 0 is the no-effect control and ±100 the full control effect; nearly all actives have a fitted effect of over 55% in size
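Fluorescence dequenching readout, ex 525 nm/em 598 nm, kinetic mode: forked duplex DNA (100 nM final) with adjacent fluorophore and quencher unwound by WRN (20 nM final) with 2 mM ATP. Compound preincubation 15 min, room temperature.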
Pol kappa inh-1: DNA polymerase kappa (human) inhibition; Q9UBT6; purified Pol kappa, fluorescent DNA synthesis assay, 10 min; Potency, µM (doses to about 107 µM), for inactives: at the top dose activity, negative = inhibition, actives largely listed as inhibitors; actives 0.53% (n = 400,000); AID 588579; further: potency means the concentration at half of the fitted maximal effect; on the % scale 0 is the no-effect control and ±100 the full control effect
Target sequence (Q9UBT6 whole entry, looked up): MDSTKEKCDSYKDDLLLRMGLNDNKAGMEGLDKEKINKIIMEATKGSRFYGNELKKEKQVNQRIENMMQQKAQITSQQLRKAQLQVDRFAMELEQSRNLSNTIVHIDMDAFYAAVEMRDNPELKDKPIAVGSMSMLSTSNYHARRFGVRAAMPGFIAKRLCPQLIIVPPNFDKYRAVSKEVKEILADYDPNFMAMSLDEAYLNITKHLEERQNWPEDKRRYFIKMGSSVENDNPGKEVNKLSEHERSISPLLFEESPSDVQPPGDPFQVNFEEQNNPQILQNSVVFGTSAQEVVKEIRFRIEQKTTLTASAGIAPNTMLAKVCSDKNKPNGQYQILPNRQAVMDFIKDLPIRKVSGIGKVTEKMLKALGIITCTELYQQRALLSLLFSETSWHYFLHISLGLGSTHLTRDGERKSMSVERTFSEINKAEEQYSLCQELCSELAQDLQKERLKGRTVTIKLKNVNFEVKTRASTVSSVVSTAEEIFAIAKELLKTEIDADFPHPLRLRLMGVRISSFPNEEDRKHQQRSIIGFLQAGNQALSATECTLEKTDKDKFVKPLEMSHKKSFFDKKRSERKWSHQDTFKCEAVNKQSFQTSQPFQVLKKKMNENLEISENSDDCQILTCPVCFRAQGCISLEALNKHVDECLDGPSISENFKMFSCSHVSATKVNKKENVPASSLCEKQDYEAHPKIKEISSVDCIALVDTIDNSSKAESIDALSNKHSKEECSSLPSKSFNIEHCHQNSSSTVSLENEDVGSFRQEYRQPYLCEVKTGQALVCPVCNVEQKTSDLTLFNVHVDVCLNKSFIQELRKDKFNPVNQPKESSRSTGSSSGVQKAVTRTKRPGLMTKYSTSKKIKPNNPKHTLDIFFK
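Inhibition of 10 nM Pol kappa is measured by a fluorescent read-out at 0 and 10 min following addition of 50 nM substrate (final), with a 15-min room-temperature compound preincubation.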
PI5P4Ka inh: PI5P4K alpha (human) kinase inhibition | PI5P4Kalpha enzyme, ADP-Glo luminescence, 60 min; active compounds read low | max response, % | actives 1.2% (n = 330,000); active means max response of -50% or lower; inconclusive means between -30% and -50%; inactive means -30% or higher; further: value at the top dose of about 77 µM; on the % scale 0 is the no-effect control and ±100 the full control effect
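Quantitative HTS of the MLSMR library against PI5P4Kalpha with substrate. ATP added last at 5 microM final; room temperature, 60 minutes. Remaining ATP depleted, ADP converted and read as luminescence.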
POLI inh: blocks human DNA polymerase iota activity. AID 588590. Pol iota fluorescent replication assay, 10 min. Potency, µM (series often up to 115 µM), inactives show at the top dose activity, negative = inhibition, usual class: inhibitors. actives 1% (n = 390,000). Q9UNA4; further: potency means the concentration at half of the fitted maximal effect
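Fluorescent replication assay read twice, at 0 min and 10 min after adding 50 nM (final) substrate. Enzyme (10 nM) and compounds were first incubated 15 min at room temperature; enzyme-free buffer wells were negative controls.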
Pol kappa inh-2: Pol kappa (human) inhibition, cherry-pick confirmation; Potency, µM, usual class: inhibitors; purified Pol-kappa, fluorescent strand-displacement substrate; shares compounds with Pol eta inh-1; actives 76% (n = 920); further: potency means the concentration at half of the fitted maximal effect
Pol eta inh-2: Pol eta (human) inhibition, cherry-pick confirmation | shares compounds with Pol eta inh-1 | Pol eta primer extension, TAMRA/BHQ fluorescence, 10 min | Potency, µM, hits mostly inhibitors | actives 64% (n = 2,600); further: potency means the concentration at half of the fitted maximal effect
Starred values were filed as active, the others as inactive; [ ] = another dose, or the depositor's remark. Unless noted, the call rests on the fitted dose curve; in most records, active means well fitted curve in the direction sought with a large enough effect; inconclusive means small, poorly fitted or top-dose-only effect, or another doubt; inactive means no such curve, though single readings can be large; an effect the other way counts as inactive or inconclusive.

For c1ccc2c(c1)OCC(c1nnc3sc(-c4cnccn4)nn13)O2 (stereo unspecified) the results were Pol eta inh-1 89µM*, Pol beta inh 4%, WRN helicase inh -18%[57.1 µM], Pol kappa inh-1 -22%, POLI inh inconclusive and Pol eta inh-2 inconclusive.
Screening COc1ccc(OCC(=O)OCc2cc(=O)n3nc(-c4cccs4)sc3n2)cc1 returned Pol eta inh-1 inconclusive, Pol beta inh inconclusive, Pol kappa inh-1 3% and POLI inh -14%.
`Cc1oc(/N=C/c2cccc3ccccc23)c(C#N)c1C` gave Pol eta inh-1 25µM*, Pol beta inh 16%, WRN helicase inh inconclusive, Pol kappa inh-1 inconclusive, POLI inh 22µM* and Pol eta inh-2 48*.
Screening COc1ccc(NC(=O)COC(=O)c2c(C)noc2C)cc1Cl returned Pol eta inh-1 -16%, WRN helicase inh -3% and PI5P4Ka inh 9.
Cn1cccc1/C=C1\SC(=O)N(CC(=O)Nc2ccc(Cl)cc2)C1=O was read as Pol eta inh-1 -10%, Pol beta inh 0%, WRN helicase inh 1%, Pol kappa inh-1 -6% and POLI inh 29%.
Screening COc1cccc(/C=N/N2C(=O)CSC2=S)c1O returned Pol eta inh-1 -9%, Pol beta inh inconclusive, WRN helicase inh inconclusive, Pol kappa inh-1 inconclusive, PI5P4Ka inh -55*, POLI inh inconclusive and Pol eta inh-2 inconclusive.
COc1ccc(C(=O)CSc2cc(C)[nH]c(=O)n2)cc1 was read as Pol eta inh-1 20µM*, Pol beta inh 5.6µM*, WRN helicase inh -3%[11.6 µM], Pol kappa inh-1 79µM*, PI5P4Ka inh -63*, POLI inh inconclusive and Pol eta inh-2 inconclusive.
CS(=O)(=O)c1ccc(C(=O)OCC(=O)N2CCCC2)cc1[N+](=O)[O-] was read as Pol kappa inh-1 5% and POLI inh inconclusive.
`CCOC(=O)CSc1nc2sc(C)c(C)c2c(=O)[nH]1` gave Pol eta inh-1 -10%, Pol beta inh -17%, WRN helicase inh 1%, Pol kappa inh-1 -1%, PI5P4Ka inh -4 and POLI inh -7%.
`CCOC(=O)c1cc(-c2ccc(N3CCOCC3)cc2)nn1-c1ccccc1` gave Pol eta inh-1 -12%, Pol beta inh -30%, WRN helicase inh -7%, Pol kappa inh-1 -6%, PI5P4Ka inh -10 and POLI inh 0%.
Screening COc1cc(/C=C2\NC(=S)NC2=O)ccc1OCc1cccc(C(=O)O)c1 returned Pol eta inh-1 22µM*, Pol beta inh inconclusive, WRN helicase inh inconclusive, Pol kappa inh-1 inconclusive, PI5P4Ka inh -4, POLI inh inconclusive, Pol kappa inh-2 21* and Pol eta inh-2 38*.
C[C@H](O)[C@@H]1C(=O)N2CCc3c([nH]c4ccccc34)[C@@H]2C[C@@H]1N(C)C(=O)c1ccco1 was read as WRN helicase inh 0% and PI5P4Ka inh 0.
COc1ccc(NC(=O)c2nnn(CC(=O)Nc3c(C)cc(C)cc3C)c2N)cc1OC was read as Pol eta inh-1 -2%, Pol beta inh 14%, Pol kappa inh-1 1% and POLI inh 34%.
`O=C1NC(=S)NC1=Cc1ccco1` gave Pol eta inh-1 13µM*, WRN helicase inh -118%, Pol kappa inh-1 inconclusive, PI5P4Ka inh -93*, POLI inh inconclusive, Pol kappa inh-2 34* and Pol eta inh-2 76*.
`CN(C)C(=O)c1cccc(-c2cnc3c(NC=O)cc(-c4ccccc4N(C)C)cn23)c1` gave WRN helicase inh 1% and PI5P4Ka inh inconclusive.
For O=C(O)/C=C/C(=O)N1Cc2cc3ccccc3nc2C1 the results were Pol eta inh-1 50µM*, Pol beta inh inconclusive, WRN helicase inh inconclusive, Pol kappa inh-1 inconclusive, PI5P4Ka inh 2, POLI inh inconclusive and Pol eta inh-2 76*.
Cc1ccc(C(=O)Nc2ccc3c(c2)nc(CCNC(=O)c2ccco2)n3C)cc1 was read as Pol eta inh-1 -22%, Pol beta inh 0%, WRN helicase inh -7%, Pol kappa inh-1 0%, PI5P4Ka inh -4 and POLI inh 106%.
`Cc1noc(NS(=O)(=O)c2ccc(NC(=O)CSc3nnc4c(n3)[nH]c3ccccc34)cc2)c1C` gave Pol eta inh-1 25µM*, Pol beta inh inconclusive, WRN helicase inh 89µM*, Pol kappa inh-1 inconclusive, PI5P4Ka inh -6, POLI inh inconclusive and Pol eta inh-2 24*.
Screening COc1ccc(C(=O)NNc2ncnc3c2cnn3-c2cccc(Cl)c2)cc1OC returned Pol eta inh-1 0%, Pol beta inh 2%, Pol kappa inh-1 -4%[60.1 µM] and POLI inh 14%.
O=S(=O)(CCC1CCCCN1)c1ccccc1 (stereo unspecified) was read as Pol eta inh-1 -26%, Pol beta inh 5%, WRN helicase inh -1%, Pol kappa inh-1 5%, PI5P4Ka inh -2 and POLI inh 23%.
`Cc1ccc(-c2nc3c(c(SCC(=O)N4CCOCC4)n2)Cc2c(CO)cnc(C)c2O3)cc1` gave Pol eta inh-1 inconclusive, Pol beta inh -30%, WRN helicase inh -1%[11.6 µM], Pol kappa inh-1 -20%, PI5P4Ka inh -6, POLI inh 79µM* and Pol eta inh-2 inconclusive.
C/C(=N/Nc1ccc(C(=O)O)cc1)c1ccc2c(c1)Nc1ccccc1S2 was read as Pol eta inh-1 18µM*, WRN helicase inh -5%[11.6 µM], Pol kappa inh-1 inconclusive, PI5P4Ka inh -23, POLI inh 50µM*, Pol kappa inh-2 38* and Pol eta inh-2 76*.
CC(=O)Nc1ccc(C(=O)N2CCCC(c3cc(C(=O)Nc4ccccc4)no3)C2)cc1 (stereo unspecified) was read as WRN helicase inh 10% and PI5P4Ka inh 0.
